Hits are enriched below; roughly 10% of the tested compounds scored in any of these assays.
PNC assembly inh: inhibitors of perinucleolar compartment assembly | PC3M PTB-GFP, PNC prevalence imaging, 16 h; active compounds read low | actives 3.1% (n = 140,000) | activity change (PNC), negative = inhibition, % at 10 µM;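 active = readout at or below -70, meaning at least 70% loss of cells showing the perinucleolar compartment, a nuclear body marking cancer cells; inconclusive = readout between -30 and a set limit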;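 also: plate controls were DMSO wells for no effect and camptothecin positive control wells for full effect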
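PC3M cells stably expressing PTB-GFP, 750–1000 cells/well, treated 16 h at 37 °C with compound (23 nl of library stock), in duplicate. After paraformaldehyde fixation and Hoechst stain, imaged at 20x; PNC prevalence scored by image analysis.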
HPGD inh: HPGD (human) dehydrogenase inhibition; P15428; actives 4.3% (n = 150,000); purified HPGD, NADH fluorescence kinetic, PGE2 substrate; AID 894; Potency, µM, for inactives: top-dose activity change, negative = inhibition, usual class: inhibitors; active = well fitted inhibition curve with a large enough effect, not every such curve was filed as active; inconclusive = small, poorly fitted or top-dose-only effect, or another doubt; inactive = no such curve, though single readings can be large or run the other way; also: potency is read from the fitted curve at half-maximal effect
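NADH formation kinetics: reaction with 30 uM PGE2 and 1 mM NAD+ (final), 20 nM enzyme, Tris-HCl pH 8 with Tween 20, after 15 min compound preincubation at room temperature. Fluorescence change, last versus first of five reads.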
ALDH1A1 inh: inhibitors of human aldehyde dehydrogenase 1A1; P00352; Purified ALDH1A1, NADH fluorescence, propionaldehyde substrate; Potency, µM (top dose mostly 75.3 µM), for inactives: top-dose activity, negative = inhibition, hits mostly inhibitors; actives 7.3% (n = 220,000); AID 1030; active = well fitted inhibition curve with a large enough effect, not every such curve was filed as active; inconclusive = small, poorly fitted or top-dose-only effect, or another doubt; inactive = no such curve, though single readings can be large or run the other way;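 also: potency is read from the fitted curve at half-maximal effect; plate controls were no enzyme wells and a reference inhibitor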
12-hLO inh: 12-hLO (ALOX12) enzyme inhibition | P18054 | purified 12-hLO, xylenol orange hydroperoxide absorbance | Potency, µM (titrated, usually from 57.1 µM), for inactives: at the top dose activity change, negative = inhibition, hits mostly inhibitors | actives 0.12% (n = 150,000) | AID 1452; also: potency is read from the fitted curve at half-maximal effect; nearly all actives have a fitted effect of over 55% in size
Target sequence (P18054 whole entry, looked up): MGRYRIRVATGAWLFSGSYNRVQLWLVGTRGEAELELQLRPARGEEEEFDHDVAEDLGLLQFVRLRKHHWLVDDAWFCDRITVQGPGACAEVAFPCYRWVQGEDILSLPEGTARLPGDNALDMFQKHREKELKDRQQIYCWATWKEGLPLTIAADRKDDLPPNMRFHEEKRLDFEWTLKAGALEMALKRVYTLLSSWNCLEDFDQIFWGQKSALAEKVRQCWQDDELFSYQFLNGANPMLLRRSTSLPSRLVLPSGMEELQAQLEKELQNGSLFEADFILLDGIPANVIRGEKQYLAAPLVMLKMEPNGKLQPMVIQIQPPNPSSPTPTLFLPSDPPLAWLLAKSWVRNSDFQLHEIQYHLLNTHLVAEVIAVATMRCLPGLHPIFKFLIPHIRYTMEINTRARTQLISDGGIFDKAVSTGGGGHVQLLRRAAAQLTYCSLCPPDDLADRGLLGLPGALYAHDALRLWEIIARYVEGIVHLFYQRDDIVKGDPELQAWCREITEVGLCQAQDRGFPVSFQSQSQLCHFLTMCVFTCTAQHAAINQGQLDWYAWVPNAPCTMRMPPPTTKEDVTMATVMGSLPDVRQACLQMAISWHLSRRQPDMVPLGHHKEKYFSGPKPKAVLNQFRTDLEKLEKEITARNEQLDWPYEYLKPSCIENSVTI
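Lipoxygenase turnover measured by absorbance at 573 and 405 nm after Fe-XO development. Human 12hLO 150 nM, arachidonate 40 uM, pH 7.0 Hepes buffer with detergent; 15 min compound preincubation, 30 min reaction.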
GLA spleen mod: alpha-galactosidase A (human) modulation; Potency, µM (titrated, usually from 80 µM), inactives show top-dose activity change, negative = inhibition, actives largely listed as inhibitors; P06280; actives 0.008% (n = 240,000); human spleen homogenate, 4MU-alpha-Gal fluorescence, 40 min; AID 2107;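 also: potency is read from the fitted curve at half-maximal effect; 0% = enzyme with vehicle and -100% = no enzyme basal signal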
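Inhibition or activation of alpha-galactosidase in human spleen homogenate is scored by 4-MU fluorescence after 40 min at 37C, pH 5.0, with 1 mM substrate. AC50s come from concentration-response fitted to the Hill equation.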
GLA inh pH 4.5: blocks human alpha-galactosidase A at pH 4.5; AID 1467; 230,000 tested, under 10 active; purified enzyme, 4-MU-alpha-Gal fluorescence, pH 4.5; P06280; activity change, negative = inhibition, % at 105 µM;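 also: 0% = full activity with enzyme and -100% = basal without enzyme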
Starred values were filed as active, the others as inactive; u = inconclusive; x = not tested or not shown; ! = not confirmed by another sample; [ ] = another dose, or the depositor's remark. Unless noted, calls follow the shape of the dose curve; as a rule, active = well fitted curve in the direction sought with a large enough effect; inconclusive = small, poorly fitted or top-dose-only effect, or another doubt; inactive = no such curve, though single readings can be large; an effect the other way counts as inactive or inconclusive. Unless noted, % is scaled to controls: 0 for no effect and ±100 for the full control effect.

SMILES	PNC assembly inh	HPGD inh	ALDH1A1 inh	12-hLO inh	GLA spleen mod	GLA inh pH 4.5
CCOC(=O)C1CCCCN1Cc1ccc(OC)c(OC)c1 (stereo not given)	x	x	x	x	0.0%	0.2
O=C(NC1CCSC1)c1cccc(Cl)c1 (stereo not given)	x	x	x	x	-1.8%	10.0
Cc1cc(C)c(C)c(S(=O)(=O)NCc2ccc(C(=O)N3CCCCC3)cc2)c1C	57.5	2µM*	u	-0.8%	u	-6.0
CC(=O)Nc1ccc(S(=O)(=O)Oc2cccc(/C=N/N=C3/NC(=O)C(CC(=O)O)S3)c2)cc1 (stereo not given)	x	x	7.51µM*	x	-0.2%	8.0
O=C(c1ccco1)N1CCC[C@@]2(CCN(c3ccncc3)C2)C1	x	-12.5%	-5.3%	12.9%	2.3%	x
Cc1ccc(C(=O)NC(=S)NCC(=O)c2ccccc2)cc1	-29.1	-11.5%	u	-11.7%	-19.0%	-9.8
Cc1ccc2cc(/C=C(\C#N)C(N)=O)c(N3CCCCC3)nc2c1	-15.3	-15.8%	11.2µM*	3.4%	-2.4%	5.6
CCOc1c(OC(C)=O)ccc(/C=C2\N=C(SCC)SC2=O)c1[N+](=O)[O-]	-10.0	10µM*	u	-20.3%	8.8%	-5.5
Oc1ccc(/C=N/NC(=S)N2CCOCC2)cc1	x	x	14.1µM*	x	8.4%	-0.5
O=C(NCc1ccccn1)C1CN(S(=O)(=O)c2ccccc2)CCN1S(=O)(=O)c1ccccc1 (stereo not given)	x	x	-11.1%	x	-3.2%	1.0
O=C1CSC(=Nc2ccccc2)N1Cc1ccccc1	x	x	-4.1%	x	-2.3%	-4.1
COc1ccc2cc(C(c3nnnn3C(C)(C)C)N3CCc4ccccc4C3)c(=O)[nH]c2c1 (stereo not given)	u	-22.1%	u	-10.2%	-2.6%	-2.6
O=C(Nc1ccc(S(=O)(=O)Nc2ncccn2)cc1)c1ccc(S(=O)(=O)N2CCCC2)cc1	x	x	25.1µM*	x	4.7%	-1.5
O=C(COc1ccccc1-c1ccccc1)NN=C1CCCC1	x	x	11.2µM*	x	-22.2%	0.4
O=c1[nH]c2cc3c(cc2cc1CN(Cc1ccccc1)Cc1nnnn1Cc1ccco1)OCCO3	21.7	u	u	-13.2%	12.4%	2.4
N#C/C(=N\Nc1ccccc1F)C(=N)N1CCCCC1	-85.0*	-23.4%	u	-23.9%	-2.1%	-1.3
COCCCNC(=S)N1CCC(NC(=O)c2ccco2)CC1	x	x	8.2%	x	-12.7%	-0.7
Oc1cc(O)c2c(c1)O[C@H](c1ccc(O)c(O)c1)[C@@H](O)C2	x	-7.9%	u	0.4%	5.4%	-2.4
Cn1c(=O)c([N+](=O)[O-])c(NCc2ccccc2Cl)c2ccccc21	x	x	x	x	8.1%	0.8
O=C(Nc1ccc(F)cc1Cl)c1ccc2c(=O)n3c(nc2c1)CCCCC3	u	3.8%	-10.3%	1.0%	3.3%	u
CCNc1sc(C(=O)c2cccs2)c(N)c1-c1nc2ccccc2s1	40.5	-17.7%	u	-18.6%	2.8%	u
Oc1cc(CN2COc3ccccc32)c(O)cc1CNC1CCCCC1	x	1.58µM*	-2.2%[13.5 µM]	9.7%[11.4 µM]	x	x
C#Cc1ccc([C@@H]2C=C(C(=O)OCC=C)O[C@H](OCc3ccc(CO)cc3)C2)cc1	x	x	12.6µM*	x	15.3%	-14.4
O=C(CSc1nnnn1C1CCCC1)NCc1ccc2c(c1)OCO2	u	1.3%	20µM*	-3.1%	1.0%	-5.7
COc1cccc(C2=Nn3c(nnc3-c3ccccc3C)SC2)c1	x	x	x	x	13.8%	x
SMILES	PNC assembly inh	HPGD inh	ALDH1A1 inh	12-hLO inh	GLA spleen mod	GLA inh pH 4.5
CC1Cc2ccccc2N1CC(=O)NC(=O)NCc1ccco1 (stereo not given)	-122.4*	-12.4%	u	-9.4%	0.4%	-10.4
Cc1ccccc1N1C(=O)c2sc3nc4c(c(=O)n3c2C1=O)CCC4	-3.8	31.6µM*	28.2µM*	-1.7%	-8.2%	3.8
Cc1cc(O)c(C(=O)c2ccccc2C(=O)O)cc1C	30.8	-12.7%	17.8µM*	-4.8%	1.5%	-5.0
C=CCN1C(=O)CSc2ccc(C(=O)NCc3ccco3)cc21	12.2	-15.5%	22.4µM*	-3.7%	-6.0%	-0.2
CCOc1ccc(C(=O)NCC2CCCO2)cc1 (stereo not given)	-1.5	15.8µM*	5.1%	-4.2%	2.8%	4.1
C#Cc1ccc([C@@H]2C=C(C(=O)OCC=C)O[C@H](OCCCCO)C2)cc1	x	x	15.8µM*	x	17.9%	-7.4
N#Cc1c(-n2cccc2/C=N/O)sc2c1CCCC2	u	-19.2%	0.7%	-15.4%	-2.3%	-3.7
COC(=O)c1oc(-c2ccc(Cl)cc2)nc1C	x	x	25.1µM*	x	2.7%	2.8
N/C(=N\OC(=O)N1c2ccccc2Sc2ccccc21)c1ccccc1	u	17.8µM*	8.1%	-24.6%	0.2%	-0.5
COc1cccc(/C=C/C(=O)c2ccc(NS(=O)(=O)c3ccc(C)cc3)cc2)c1	u	-16.0%	-7.8%	-12.9%	-4.4%	-6.8
CC(C)NC(=S)N/N=C/c1ccc(N2CCOCC2)cc1	-12.3	u	u	-4.5%	12.4%	5.1
O=C(NCCC(c1ccccc1)c1ccccc1)c1ccc(Br)o1	47.9	14.1µM*	u	-4.9%	-1.9%	1.7
Cc1nc(OCc2ccccc2)c2sc3nc4c(cc3c2n1)COC(C)(C)C4	23.7	u	u	-3.8%	-8.1%	2.8
CCC1CC=CC2C1C(=O)N(Cc1ccccc1)C2c1ccc(C(F)(F)F)cc1 (stereo not given)	x	x	x	x	-4.7%	x
COc1cccc(/C=N/Nc2nn3cnnc3c3ccccc23)c1	-80.5*	u	u	-0.8%	8.5%	-10.0
COc1ccc(OCC2c3cc(OC)c(OC)cc3CCN2C(=O)C(C)C)cc1 (stereo not given)	x	x	-4.2%	x	0.7%	4.0
CC(Sc1nncn1C)C(=O)Nc1ccc(S(N)(=O)=O)cc1 (stereo not given)	x	x	4.4%	x	5.3%	1.0
Nc1ncn(-c2ncc(C(F)(F)F)cc2Cl)n1	x	x	-1.0%	x	1.3%	-6.2
Cc1cc(C(=O)N/N=C(\CCC(=O)O)c2cccs2)c2ccccc2n1	x	x	25.1µM*	x	1.0%	-3.8
COc1cccc(C2CC(c3ccccc3)Nc3ncnn32)c1 (stereo not given)	u	-17.3%	7.08µM*	-6.8%	-5.4%	-6.6
CC[C@H](C)[C@H](NC(=O)[C@H](C)NC(=O)[C@@H](N)C(C)C)C(=O)N[C@H](C(=O)N[C@H](C(=O)N[C@@H](CC(C)C)C(=O)N[C@H](C(=O)N[C@@H](CCCCN)C(=O)O)C(C)C)C(C)C)[C@@H](C)O	x	x	x	x	-1.8%	x
CC(=O)Nc1ccc(S(=O)(=O)N(C2=NCC(C)S2)c2ccccc2)cc1 (stereo not given)	280.4	-16.3%	12.6µM*	-2.2%	-4.9%	-4.3
O=C1C2C3C=CC(C3=C3CCCCC3)C2C(=O)N1Cc1ccccc1 (stereo not given)	-18.3	-23.1%	6.31µM*	-14.4%	-5.6%	-2.6

Bioassay records as filed in PubChem BioAssay.
